# Test results: ChEMBL document CHEMBL3988442, “University of Dundee, Small-Polar-MMV Screening Library” (2021)
# Among all 48,000 compounds or so, about 13,000 (27%) showed an effect of 50% or more. Some of the results follow.
# Tested on: Wolbachia pipientis
# Assay: Anti-Wolbachia Cell-Based Screen
# Assay type: functional
# Parameters: scale not given: in the data most compounds retested in dose-response had high values
# Conditions: 5 µM
row,SMILES,Percent Effect [%]
1,Cc1ccc(CNC(=O)N(C)Cc2ccc([S+](C)[O-])cc2)s1 (centres undefined),-1.725
2,O=C(OCc1cc(=O)n2cc(Br)ccc2n1)c1ccc2c(c1)OCO2,110.5
3,Cn1c(CN2CCCC(Cn3cc(CCO)nn3)C2)cc2ccccc21 (centres undefined),-3.517
4,CC(C)c1cccc(CSc2nnc(Cn3cncn3)o2)n1,-1.93
5,CC(=O)N1CCCC(c2ccc(CO)c(-c3c(C)noc3C)n2)C1 (centres undefined),98.56
6,Cc1ccc(Oc2ncccc2C(=O)N(C)CCCN(C)C)c(C)c1,137.8
7,COCCc1noc(CN2CCCC2Cn2cccn2)n1 (centres undefined),82.73
8,COc1cccc(N2CCC(CNCc3cccc(C#N)c3)C2)c1 (centres undefined),82.37
9,COCCCNC(=O)C1(NC(=O)c2ccc3[nH]ncc3c2)CCCC1,-2
10,CC(C)c1nnc2n1CCN(Cc1csc(CC(=O)N(C)C)n1)C2,-25.19
11,c1cnnc(N2CCCC(NCc3nc(-c4ccsc4)no3)C2)c1 (centres undefined),-5.717
12,CC(C)Nc1ccc2c(c1)C1(CCOCC1)C(=O)N2c1ccsc1,-5.936
13,Cc1cc(C(C)NCCN2CCC(N(C)C)CC2)c(C)s1 (centres undefined),-5.987
14,CC(=O)N1CC[C@H]2[C@H](C[C@@H](Cn3cncn3)N2c2nccs2)C1.O=C(O)C(F)(F)F,4.075
15,Cc1ccc2ncnc(N3CCOCC3c3c(C)nn(C)c3C)c2c1 (centres undefined),-2.563
16,O=C(Nc1nc(-c2ccccc2)ns1)N1CCC(F)CC1,-10.12
17,Cc1ccc(CN2CCC3(CCC(=O)N3CC(=O)N(C)C)CC2)s1.O=C(O)C(F)(F)F,113.5
18,COc1cccc(C)c1C(=O)N1CCc2ncnc(NCCO)c2CC1,-30.82
19,O=S(=O)(NCC1(O)CCOCC1)c1ccccc1Br,8.924
20,Cc1ccc(CC(=O)N2CCC(c3nnc4n3CCC4)CC2)cc1,-4.36
21,O=C(NCC(F)F)N1CCC(n2ccc(C(F)(F)F)n2)CC1,4.357
22,CCC(C)NC(=O)CS(=O)(=O)Cc1cc(Cl)ccc1OC (centres undefined),28.04
23,CCc1n[nH]c(C2CN(C(=O)c3csnn3)CCO2)n1 (centres undefined),5.505

row,SMILES,Percent Effect [%]
1,CCOCc1cccc(NC(=O)C2COCCO2)c1 (centres undefined),8.112
2,CCCn1cc(-c2cc(C(=O)N(C)C)c3ccc(C)cc3n2)cn1,103.4
3,CC(C)[C@@H]1CN(Cc2ccccn2)C[C@H]1NS(=O)(=O)N(C)C,-0.7917
4,COc1ccc(CNCCc2cccc(C(N)=O)c2)cc1O,8.083
5,CCn1ncc2c1C(COC)CN(Cc1ccsc1)C2 (centres undefined),-10.45
6,O=S(=O)(NC1CC1)c1cccc(Br)c1,-14.81
7,CCNc1ncc(C(=O)NCCNc2ccncc2C)cn1,11.05
8,CC(C)c1cc(C(=O)NCC2CCCN(C(C)C)C2)n(C)n1.Cl (centres undefined),153.6
9,N#CCCCn1nnnc1Cc1ccc(Br)cc1,-5.124
10,Cc1cc(CN[C@@H](C)C(N)=O)c(C)s1,8.124
11,COCCC1(C(=O)O)CCCN(Cc2cc3c(cc2Cl)OCO3)C1 (centres undefined),4.782
12,Cc1ccc2[nH]c(=O)cc(C(=O)N[C@@H]3C[C@@H](CO)N(C)C3)c2c1,108.3
13,CN(Cc1nc(C(F)(F)F)cs1)C(=O)CCc1ccccn1,104.8
14,COCCn1cc(C(=O)N2CCCC2c2cccs2)c2ccccc21 (centres undefined),20.58
15,COc1cc(N2CCC3(C2)CN(c2cccnc2)C(=O)CN3C)ncn1 (centres undefined),-13.12
16,OC1(CN2CCCC2)CCCN(c2ncnc3[nH]cnc23)C1 (centres undefined),-10.69
17,COCC1CN(C(=O)c2cccn2C)Cc2ncnn2C1 (centres undefined),-3.009
18,CCn1ccnc1CN1CCN(c2ncnc3ccccc23)CC1,5.306
19,CC(C)c1cc(C(=O)N2CCCC(n3cncn3)C2)n[nH]1 (centres undefined),96.9
20,COc1cccc(NC(=O)c2nc3ccccc3n(C)c2=O)c1,124.2
21,CCc1nc(CCNC(=O)NC2CC2)sc1C,2.732
22,COc1ccccc1CC(=O)NCc1ccnc(NC2CC2)c1,-7.733
23,CN(C)C(=O)CN(C)C(=O)c1cccn1CCc1ccccc1,-9.709

row,SMILES,Percent Effect [%]
1,COc1cccc(CN2C[C@@H]3COC[C@]3(CNC(=O)C3CC3)C2)c1.O=C(O)C(F)(F)F,100.6
2,Cc1ccc(-c2noc([C@@H]3Cc4nc[nH]c4CN3)n2)cc1,1.545
3,COCC1CC2(CCN(C(=O)C3CCSCC3)CC2)CO1 (centres undefined),-14.44
4,CN(Cc1ccno1)c1nc(C2CCCC2)nc2c1cnn2C,93.91
5,CCn1nc(C)c(CCN2CC3(CCOC3)CCC2=O)c1C (centres undefined),-24.96
6,COc1cccc(-c2cccc(N3CCC(N[C@@H]4CCOC4)CC3)c2)c1,68.86
7,CCN1CCC(NN2CCN(C)CC2)CC1,4.072
8,COc1cccc(CC(=O)N2CC[C@@H]3[C@H](CC2)N(C)CCS3(=O)=O)c1.O=C(O)C(F)(F)F,107.9
9,O=C(NC1CC1)[C@H]1C[C@H]2OCC[C@H]2N(Cc2ccc(F)cc2)C1.O=C(O)C(F)(F)F,-3.794
10,CC(C)(C#N)C(=O)N1CCCC(c2cc(C(F)(F)F)[nH]n2)C1 (centres undefined),-7.065
11,CCCS(=O)(=O)N1CCC2(CCC(=O)N(CCc3ccccc3)C2)CC1,19.11
12,O=C(CSc1nnc[nH]1)NCc1cccs1,-6.872
13,Cc1ncccc1OC1(C(=O)NCCNc2ccccc2)CCNCC1,-10.51
14,CC(=O)NCC(=O)NCC1Cn2nnc(-c3cccc(F)c3)c2CO1 (centres undefined),-8.609
15,COc1ccc2nc(O)c(CN(C)Cc3ncc[nH]3)cc2c1,-3.339
16,O=C(CCCc1ccccc1)N1CCC(Nc2cccnn2)CC1,109.6
17,COc1ccc(C(=O)NC2CC2)c(OC)c1,17.15
18,COc1ccc(-c2nc(CNC(C)Cn3cccn3)cs2)cc1 (centres undefined),6.683
19,COc1ccccc1OC1CN(C(=O)c2c(C)nc3ccc(C)cn23)C1,-16.35
20,O=C(O)C(F)(F)F.O=C1NCC[C@]12CN(CC1CCOCC1)C[C@H]2c1ccccc1,108.1
21,O=C(O)C(F)(F)F.O=C(O)C(F)(F)F.O=C(O)[C@]12CCCN(Cc3ccsc3)C[C@H]1CN(c1ccccn1)C2,-13.21
22,Cn1ccnc1CN1C[C@@H](CN2CCC(CO)CC2)[C@@H](CO)C1,-24.97
23,Cc1ccsc1-c1nccn1CCN1CCCOC1=O,94.33
